# Source: article PMC4336329 (PLoS ONE, 2015)
# Hit rate of the full screen: of about 310,000 compounds, about 14,000 (4.5%) showed an effect of 50% or more. Effects have a minus sign here. This excerpt belongs to a sample that is enriched for strong results.
# Target: human ether-à-go-go-related gene (hERG) potassium channel (human, UniProt Q12809)
# Assay: primary screen, population patch clamp on CHO cells stably expressing hERG; higher = less effect of the substance
# 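Note: peak tail current of the secondary pulse compared with the same well before compound.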
# Chain of human ether-à-go-go-related gene (hERG) potassium channel (Q12809 whole entry, looked up): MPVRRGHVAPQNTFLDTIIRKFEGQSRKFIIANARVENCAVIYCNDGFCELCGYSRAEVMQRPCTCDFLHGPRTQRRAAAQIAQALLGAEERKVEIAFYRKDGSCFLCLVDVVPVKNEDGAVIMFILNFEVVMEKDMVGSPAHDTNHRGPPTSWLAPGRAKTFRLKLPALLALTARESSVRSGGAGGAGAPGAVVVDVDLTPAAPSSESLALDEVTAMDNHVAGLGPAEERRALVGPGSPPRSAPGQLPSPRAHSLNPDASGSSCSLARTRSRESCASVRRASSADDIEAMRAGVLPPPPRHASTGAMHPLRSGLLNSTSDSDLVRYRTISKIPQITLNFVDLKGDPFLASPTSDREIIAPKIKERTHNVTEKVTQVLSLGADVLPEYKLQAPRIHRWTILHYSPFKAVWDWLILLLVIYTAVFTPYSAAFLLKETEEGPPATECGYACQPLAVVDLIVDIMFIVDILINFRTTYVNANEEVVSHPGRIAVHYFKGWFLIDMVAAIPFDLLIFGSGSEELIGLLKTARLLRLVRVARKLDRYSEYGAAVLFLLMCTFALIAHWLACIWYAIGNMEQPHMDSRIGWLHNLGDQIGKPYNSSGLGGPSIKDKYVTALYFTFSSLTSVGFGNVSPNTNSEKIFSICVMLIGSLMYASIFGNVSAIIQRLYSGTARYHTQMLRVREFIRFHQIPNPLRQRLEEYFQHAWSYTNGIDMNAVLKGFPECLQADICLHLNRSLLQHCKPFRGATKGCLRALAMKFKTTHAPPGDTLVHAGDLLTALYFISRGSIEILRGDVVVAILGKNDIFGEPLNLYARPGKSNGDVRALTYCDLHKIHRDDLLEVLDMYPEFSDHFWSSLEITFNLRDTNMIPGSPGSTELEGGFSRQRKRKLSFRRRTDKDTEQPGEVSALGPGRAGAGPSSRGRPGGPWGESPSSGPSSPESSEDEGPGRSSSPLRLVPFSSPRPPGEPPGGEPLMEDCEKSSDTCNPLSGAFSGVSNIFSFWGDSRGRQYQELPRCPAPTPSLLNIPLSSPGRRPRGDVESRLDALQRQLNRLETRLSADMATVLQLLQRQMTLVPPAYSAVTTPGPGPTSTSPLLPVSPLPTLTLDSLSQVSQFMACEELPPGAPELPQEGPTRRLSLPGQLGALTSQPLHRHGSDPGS
row,Structure (SMILES),"hERG current change (%, negative = inhibition) at 10uM [%]"
1,Cc1ccc(C)c(Cn2c3ccccc3c3cnn(CC(=O)NCCCN4CCCCC4)c(=O)c32)c1,-71.9
2,CCOc1ccc2nc(N3CCC(C(=O)N4CCN(C5CCCCC5)CC4)CC3)sc2c1,-46.1
3,Cn1ccnc1C(=O)C1CCCN(Cc2cn[nH]c2-c2ccc(-c3ccccc3)cc2)C1 (stereo not drawn),-67.9
4,CC(=O)Nc1ccc(S(=O)(=O)N2CCN(c3ncccn3)CC2)cc1,6.13
5,Cc1oc(-c2cc(F)ccc2F)nc1CN1CCCN(C(=O)c2ccco2)CC1,-36.6
6,CN(C(=O)COC(=O)c1cc(F)c(F)cc1Cl)c1ccccc1,0.987
7,COc1ccc(NC(=O)Cn2c(=O)n(-c3ccccc3)c(=O)c3sccc32)c(OC)c1,0.835
8,COc1ccc(CN2CCN(C(C)C)C(CCO)C2)cc1Cn1cncn1 (stereo not drawn),34.1
9,Cc1cc(Cl)cc(Cl)c1OCCCCN(C)C.O=C(O)C(=O)O,-43.7
10,CCOc1ccc(-c2noc(-c3cccnc3)n2)cc1OCC,13.7
11,CCOc1ccccc1OCC(=O)Nc1ccccc1C(=O)NC1CC1,3.61
12,Cc1ccc(-n2nc3ccc(NC(=O)/C=C/c4ccco4)cc3n2)cc1,7.32
13,Cc1ccccc1CN1CCN(C/C=C/c2ccccc2)CC1,8.81
14,COc1ccc(CCN2C(=O)N[C@@H](CCC(=O)O)C2=O)cc1,19
15,O=C(N/N=C/c1ccco1)c1cc([N+](=O)[O-])cc([N+](=O)[O-])c1,6.85
16,Clc1ccc(N2CCN(Cc3ccco3)CC2)cc1,-14.2
17,COc1cc(CN2CCC(n3nccc3NC(=O)C3CCOC3)CC2)ccc1F (stereo not drawn),-6.78
18,CS(=O)(=O)N1CCN(c2ccccc2NC(=O)c2ccc3ccccc3c2)CC1,-8.76
19,O=C(NCCO)c1cc2cc(Cl)cc(Cl)c2oc1=O,-3.65
20,CC(=O)C(=Nc1ccccc1Cl)NNc1ccc(Cl)cc1,17.3

row,Structure (SMILES),"hERG current change (%, negative = inhibition) at 10uM [%]"
1,CCN(CC)CCN1C(=O)C2C3c4ccccc4C(c4ccccc43)C2C1=O (stereo not drawn),-2.51
2,COc1ccc(S(=O)(=O)N2CCOCC2)cc1NC(=O)CSc1nnc(C2CC2)n1C1CC1,2.57
3,O=C(O)c1ccc(N/N=C/c2ccc(OC(=O)c3cccc(Cl)c3)cc2)cc1,-9.22
4,COc1ccc(OC)c(S(=O)(=O)Nc2c(NC3CCCCC3)c3ccccc3oc2=O)c1,-54.1
5,CCCCCCCSc1cc(OC)c(CCN(C)C)cc1OC.O=C(O)/C=C\C(=O)O,-64.3
6,Cc1cccc(CSc2nc3c(cc2C#N)CN(C)CC3)c1,-71.2
7,CC(C)C[C@H]1CN=C(Nc2ccccc2)N1CC(C)C,-3.04
8,Cc1oc(-c2ccc(Cl)cc2)cc1C(=O)NC1CCN(Cc2ccccc2)CC1,1.09
9,COc1cccc(C2CC(c3ccc(Br)cc3)=NN2C(=O)c2ccncc2)c1OC (stereo not drawn),-29.7
10,O=C(CCCC(=O)c1ccc(F)cc1)c1ccc(F)cc1,-25.8
11,CCCOc1ccc(C(O)C(CN2CCOCC2)c2ccccc2)cc1.Cl (stereo not drawn),1.07
12,Cl.Cn1c(C(=O)N2CCN(Cc3ccc4c(c3)OCO4)CC2)cc2sccc21,-8.46
13,Cc1ccc(-n2c3c(c(O)c(-c4ccccc4)c2=O)C(=O)CC(C)(C)C3)cc1,-55.2
14,NC(=O)Nc1ccc(C(=O)OCC(=O)N2CCc3ccccc3C2)cc1,5.29
15,CCS(=O)(=O)N1CCC(C(=O)OCC(=O)c2ccc(Br)cc2)CC1,3.45
16,O=C(Nc1ccc(Cl)cn1)c1ccc(-c2ccc(Cl)c(Cl)c2)o1,10.1
17,COc1cc(OC)cc(-c2nc3ccccc3c(=O)n2OC(=O)c2ccccc2C)c1,10.6
18,COc1ccc(N2CCN(CC(O)COc3ccc4c(c3)CCC4)CC2)cc1.Cl (stereo not drawn),-48.3
19,COc1ccc(-c2ccc(Nc3ccc(C(=O)N4CCOCC4)cc3)nn2)cc1OC,-5.3
20,O=C(NC1CCN(Cc2ccccc2)CC1)c1ccc2c(c1)[nH]c(=O)n2Cc1ccc(F)cc1,-21.8

row,Structure (SMILES),"hERG current change (%, negative = inhibition) at 10uM [%]"
1,CC(C)CN1CCC(=O)N(CCOc2ccccc2)CC1,13.1
2,Cc1ccc(OCCNC(=O)CNC(=O)c2ccc(C)cc2)cc1,9.37
3,CCN(CC)CCNC(=S)Nc1ccc(Cl)cc1,-21.7
4,N#C/C(C(=O)N1CCOCC1)=c1/s/c(=C\c2ccccn2)c(=O)n1-c1ccccc1,17.6
5,COc1ccc2nc(SC)c(C#N)cc2c1,15.1
6,COc1ccc(C(=O)OCCN2C(=O)c3ccccc3C2=O)cc1,-5.4
7,CCC1CCCCN1CCCn1c(=S)[nH]c2ccccc2c1=O (stereo not drawn),-56.2
8,O=C(NCCCN1CCCC1)c1ccc(CSCc2cccc(Cl)c2)o1,-61.8
9,COc1ccc(OC)c(/C=N/NC(=O)CSc2nnc(C)n2-c2ccccc2)c1,-12.4
10,Cc1nc2cc(NC(=O)Nc3ccc(Br)cc3)ccc2o1,9.81
11,Cc1ccccc1C1N(c2nccs2)C(=O)C2CCCN21 (stereo not drawn),-62.5
12,CCOc1ccc2[nH]c(=O)c(CN(CCN3CCCC3)C(=S)Nc3ccccc3OC)cc2c1,-49.7
13,CCOC(=O)N1CCN(C(=O)c2cn(C)c3ccc(S(=O)(=O)N(C)C4CCCCC4)cc3c2=O)CC1,-29.4
14,Cc1ccn(CC(=O)NC2CCCN(Cc3ccc(CC(C)C)cc3)C2)n1 (stereo not drawn),-55.2
15,COc1ccc(CCNC(=O)CSc2nn3c(=O)c(C)nnc3s2)cc1OC,6.31
16,O=C(OCC(=O)N1CCN(C(=O)c2ccco2)CC1)c1ccccc1OCc1ccccc1,-43.3
17,O=C(O)C(=O)O.O=[N+]([O-])c1ccc(OCCN2CCCCCC2)cc1,-86.1
18,Cc1ccc(C(c2nnnn2CS(=O)(=O)c2ccc(C)cc2)N2CCC(C(N)=O)CC2)cc1 (stereo not drawn),-55.1
19,C=CCn1c(SCC(=O)Nc2ccc3c(c2)OCCO3)nnc1-c1ccccn1,-28.3
20,COCCNC(=O)c1cn(C)c2ccc(S(=O)(=O)N(C)C3CCCCC3)cc2c1=O,-27.7
